In PubChem BioAssay (EPA / NIEHS) one finds outcome and AC50 data, which are given here for 8 compounds.

Records with an inconclusive call do not appear. Some compounds were tested as several samples or in several runs, with calls that do not always agree. Activity calls are given as the source filed them. Rule for the calls, unless noted: active = hit-call score of the fitted dose curve at least 0.9, where 1 is the maximum; inconclusive = response in the unintended direction; inactive = score below 0.9.

The target in assay [1] is Estrogen receptor beta (Homo sapiens) (UniProt Q92731). As to the kind of experiment: OT_ER_ERbERb_1440: Odyssey Thera (OT) 24-hour HEK293T Protein-Complementation Assay for Estrogen Receptor-beta/-beta Homodimer (AID 2283380).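 Note: scored as signal increase over DMSO baseline for both agonists and antagonists.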 In short, it runs like this:
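HEK293T cells stably expressing ER beta LBD (aa 310-547) homodimer fragment-complementation reporter, dosed 24 h. Cells formaldehyde-fixed, Draq5-stained; gain in nuclear (agonist) or nuclear plus cytoplasmic (antagonist) fluorescence versus DMSO read by laser scanning cytometry.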

In assay [2] the target is Estrogen receptor (Homo sapiens) (UniProt P03372). As to the kind of experiment: OT_ERa_GFPERaERE_0480: Odyssey Thera (OT) 8-hour HeLa Transcription Induction Assay for Estrogen Receptor (AID 2283381; active = hit-call score of the fitted dose curve at least 0.9, where 1 is the maximum; inactive = score below 0.9). In outline: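 Fluorescent reporter signal, imaged by microscopy and scored with image-analysis algorithms, was taken 8 h after chemical dosing of HeLa cells; activity was fitted upward relative to DMSO.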

Assay [3] shares this target. As to the kind of experiment: OT_ERa_GFPERaERE_0120: Odyssey Thera (OT) 2-hour HeLa Transcription Induction Assay for Estrogen Receptor (AID 2283382). In short, it runs like this:
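HeLa, 384-well, 2 h chemical exposure; GFP reporter induction (ERE), fluorescence microscopy; high content image analysis; positive fitting direction vs DMSO.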

The target in assay [4] is Bile acid receptor (Homo sapiens) (UniProt Q96RI1). Briefly: OT_FXR_FXRSRC1_0480: Odyssey Thera (OT) 8-hour HEK293T Protein-Complementation Assay for Farnesoid X receptor/SRC-1 Co-activator (AID 2283383). In short, it runs like this:
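Human kidney HEK293T cells carried FXR/SRC-1 fragment-complementation constructs. Compounds were added and incubated 8 h. Reporter reassembly upon receptor–co-activator interaction was then quantified by fluorescence, with curves fitted in the positive direction relative to DMSO.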

For assay [5] the target is unchanged. Briefly: OT_FXR_FXRSRC1_1440: Odyssey Thera (OT) 24-hour HEK293T Protein-Complementation Assay for Farnesoid X receptor/SRC-1 Co-activator (AID 2283384). In short, it runs like this:
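Compounds are applied to human kidney HEK293T cells expressing bait and prey fused to reporter protein fragments; after 24 h, reconstituted reporter fluorescence is measured. Activity is fitted as signal gain over DMSO.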

Assay [6] addresses Retinoic acid receptor RXR-alpha (Homo sapiens) (UniProt P19793). Briefly: OT_NURR1_NURR1RXRa_0480: Odyssey Thera (OT) 8-hour HEK293T Protein Complementation Assay for Nurr1/retinoid X receptor (RXR) (AID 2283385). In outline: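 8 h compound exposure, HEK293T; Nurr1/RXRα fragment complementation; fluorescence intensity; positive fitting direction vs DMSO baseline.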
For assay [7], the target named is Peroxisome proliferator-activated receptor gamma (Homo sapiens) (UniProt P37231). Briefly: OT_PPARg_PPARgSRC1_0480: Odyssey Thera (OT) 8-hour Protein-Complementation Assay for Peroxisome Proliferator-activated Receptor Gamma / SRC-1 Co-activator (AID 2283387).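 Note: nuclear to cytoplasmic split Venus YFP fluorescence ratio reporting PPARg SRC-1 interaction.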 In outline: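 Split-YFP (IFP1/IFP2) PPARg/SRC-1 reporter, HEK293T, 37 °C, 5% CO2; 8 h compound; formaldehyde fix + Draq5; high-content imaging, N/C ratio, ≥350 cells/image, positive direction vs DMSO.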

A short description of assay [8]: CEETOX_H295R_11DCORT: CeeTox H295R High-throughput Steroidogenesis Assay for 11-Deoxycortisol (11DCORT) (AID 2283432; active = hit-call score of the fitted dose curve at least 0.9, where 1 is the maximum; inactive = score below 0.9). Conditions: actives raise or lower the signal. In short, it runs like this: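 Steroidogenesis in human H295R cells: 48 h chemical exposure after forskolin priming, 11-deoxycortisol measured by LC-MS/MS.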
The nature of assay [9]: CEETOX_H295R_OHPREG: CeeTox H295R High-throughput Steroidogenesis Assay for OH-Pregnenolone (OHPREG) (AID 2283434; active = hit-call score of the fitted dose curve at least 0.9, where 1 is the maximum; inactive = score below 0.9). The following applies: actives raise or lower the signal. In outline: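 H295R cells pre-stimulated 48 h with 10 uM forskolin, then exposed 48 h to chemical in 0.1% DMSO. 17alpha-hydroxypregnenolone in medium quantified by MTBE extraction and HPLC-MS/MS; bidirectional fit versus DMSO, viability checked by MTT.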

The nature of assay [10]: CEETOX_H295R_OHPROG: CeeTox H295R High-throughput Steroidogenesis Assay for OH-Progesterone (OHPROG) (AID 2283435; active = hit-call score of the fitted dose curve at least 0.9, where 1 is the maximum; inactive = score below 0.9). The following applies: actives raise or lower the signal. In outline:
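H295R, 10 uM forskolin prestim 48 h; cmpd in 0.1% DMSO 48 h; medium MTBE-extracted, HPLC-MS/MS for OH-progesterone; 7-pt std curve; bidirectional fit vs DMSO; MTT viability, chemicals diluted until viability >/=70%.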

The nature of assay [11]: CEETOX_H295R_CORTIC: CeeTox H295R High-throughput Steroidogenesis Assay for Corticosterone (CORTIC) (AID 2283437; active = hit-call score of the fitted dose curve at least 0.9, where 1 is the maximum; inactive = score below 0.9;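 note: corticosterone secreted into medium quantified by mass spectrometry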). Conditions: actives raise or lower the signal. In short, it runs like this: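 H295R adrenal cells prestimulated 48 hours with 10 uM forskolin, then exposed 48 hours to chemical in 0.1% DMSO. Corticosterone in medium measured by HPLC-MS/MS after MTBE extraction; MTT viability in the same wells; bidirectional fit versus DMSO.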

Assay [12] in a line: CEETOX_H295R_CORTISOL: CeeTox H295R High-throughput Steroidogenesis Assay for Cortisol (AID 2283438; active = hit-call score of the fitted dose curve at least 0.9, where 1 is the maximum; inactive = score below 0.9;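 note: cortisol secreted into medium quantified by LC-MS/MS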). Conditions: actives raise or lower the signal. In short, it runs like this: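 Forskolin 10 uM 48 h prestim → test cmpd in DMSO (0.1% final) 48 h → medium MTBE-extracted → LC-MS/MS cortisol vs 7-pt std curve. Gain/loss of signal fitted vs DMSO. MTT viability in same wells.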

Assay [13] is described as follows: CEETOX_H295R_DOC: CeeTox H295R High-throughput Steroidogenesis Assay for DOC (AID 2283439; active = hit-call score of the fitted dose curve at least 0.9, where 1 is the maximum; inactive = score below 0.9). Conditions: actives raise or lower the signal. In outline:
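Readout: 11-deoxycorticosterone in culture medium by reverse-phase C18 HPLC with ESI+ tandem MS after MTBE extraction. Cells: H295R, forskolin-primed (10 uM, 48 h), chemical-treated 48 h; DMSO 0.1% final. Activity fitted bidirectionally versus DMSO.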

Assay [14] in a line: CEETOX_H295R_ESTRADIOL: CeeTox H295R High-throughput Steroidogenesis Assay for Estradiol (AID 2283440; active = hit-call score of the fitted dose curve at least 0.9, where 1 is the maximum; inactive = score below 0.9;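 note: estradiol secreted into medium quantified by LC-MS/MS after dansyl derivatisation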). Conditions: actives raise or lower the signal. In outline:
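Estradiol in spent medium measured by LC-MS/MS after dansyl chloride derivatisation. Forskolin-primed (10 uM, 48 h) human adrenal H295R cells received test chemical 48 h at 0.1% DMSO; concentrations lowered until MTT viability >/=70%.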

The nature of assay [15]: CEETOX_H295R_ESTRONE: CeeTox H295R High-throughput Steroidogenesis Assay for Estrone (AID 2283441; active = hit-call score of the fitted dose curve at least 0.9, where 1 is the maximum; inactive = score below 0.9;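 note: estrone secreted into medium measured by LC-MS/MS after dansyl derivatization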). Conditions: actives raise or lower the signal. In outline:
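H295R cells prestimulated 48 h with 10 uM forskolin, then exposed 48 h to chemicals in 0.1% DMSO final; estrone in medium extracted with MTBE, dansyl-derivatized, quantified by HPLC-MS/MS; bidirectional fitting versus DMSO, viability by MTT.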

Assay [16] addresses mouse Estrogen Receptor alpha (Era), Esr1 (gene 13982) (UniProt P19785). As to the kind of experiment: NVS_NR_mERa: NovaScreen (NVS) Nuclear Receptor Binding Assay for mouse Estrogen Receptor alpha (Era) (AID 2283378).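 Note: hit means loss of bound radioligand signal relative to DMSO.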 In short, it runs like this:
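Filter radiodetection of radioligand displacement from extracted receptor protein, measured 18 h post-dose. Single 25 uM concentration in duplicate initially, with concentration-series follow-up. Binding loss fitted relative to DMSO.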

Assay [17] deals with Retinoic acid receptor RXR-alpha (Homo sapiens) (UniProt P19793). As to the kind of experiment: OT_NURR1_NURR1RXRa_1440: Odyssey Thera (OT) 24-hour HEK293T Protein Complementation Assay for Nurr1/retinoid X receptor (RXR) (AID 2283386). In short, it runs like this: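 Interaction of Nurr1 with RXRα brings fused reporter fragments together in human HEK293T cells, restoring a functional reporter. Fluorescence intensity is measured 24 h after chemical treatment, and values are analysed in the positive direction against DMSO.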

For assay [18], the target named is Agonist Androgen Response Element (ARE), AR (gene 367) (UniProt P10275). Briefly: OT_AR_ARELUC_AG_1440: Odyssey Thera (OT) 24-hour CHO-K1 Luciferase Assay for Agonist Androgen Response Element (ARE) (AID 2283379). In short, it runs like this:
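CHO-K1 cells carrying an ARE-driven luciferase reporter were exposed to compounds for 24 h. Luminescence was then read after adding a D-luciferin/ATP mix, and activity was scored as a gain in signal over DMSO vehicle.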

Assay [19] can be described thus: CEETOX_H295R_ANDR: CeeTox H295R High-throughput Steroidogenesis Assay for Androstenedione (ANDR) (AID 2283436; active = hit-call score of the fitted dose curve at least 0.9, where 1 is the maximum; inactive = score below 0.9). The following applies: actives raise or lower the signal. In outline: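 H295R cells, following OECD 456 with minor changes, exposed to chemicals for 48 h. Androstenedione in the medium was quantified by HPLC-MS/MS after MTBE extraction. Fitting was bidirectional versus DMSO; chemicals were diluted until MTT viability was ≥70%.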

The target of assay [20] is Peroxisome proliferator-activated receptor gamma (Homo sapiens) (UniProt P37231). Briefly: OT_PPARg_PPARgSRC1_1440: Odyssey Thera (OT) 24-hour Protein-Complementation Assay for Peroxisome Proliferator-activated Receptor Gamma/ SRC-1 Co-activator (AID 2283388).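 Note: nuclear to cytoplasmic ratio of reconstituted Venus YFP fluorescence in fixed imaged cells.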 In short, it runs like this:
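Readout is the 488 nm N/C fluorescence ratio from fixed, Draq5-stained HEK293T cells after 24 h compound exposure. Cells carried transiently transfected PPARg and SRC-1 fused to Venus fragments, transfected 48 h before treatment.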

Chain of Bile acid receptor (Homo sapiens) (Q96RI1 whole entry, looked up, the tested form may be a part): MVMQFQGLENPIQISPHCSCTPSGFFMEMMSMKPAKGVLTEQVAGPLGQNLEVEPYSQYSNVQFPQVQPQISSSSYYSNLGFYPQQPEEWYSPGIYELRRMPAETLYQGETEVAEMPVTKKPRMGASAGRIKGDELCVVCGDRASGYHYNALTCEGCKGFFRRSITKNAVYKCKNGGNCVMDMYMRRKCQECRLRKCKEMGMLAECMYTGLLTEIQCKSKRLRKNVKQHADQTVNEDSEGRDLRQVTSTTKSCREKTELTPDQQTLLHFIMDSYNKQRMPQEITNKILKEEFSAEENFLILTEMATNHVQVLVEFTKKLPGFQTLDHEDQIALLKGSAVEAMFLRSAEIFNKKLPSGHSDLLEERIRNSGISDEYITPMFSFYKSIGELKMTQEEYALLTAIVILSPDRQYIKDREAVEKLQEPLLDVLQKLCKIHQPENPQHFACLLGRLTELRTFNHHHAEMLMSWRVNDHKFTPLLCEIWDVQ
Chain of Peroxisome proliferator-activated receptor gamma (Homo sapiens) (P37231 whole entry, looked up, the tested form may be a part): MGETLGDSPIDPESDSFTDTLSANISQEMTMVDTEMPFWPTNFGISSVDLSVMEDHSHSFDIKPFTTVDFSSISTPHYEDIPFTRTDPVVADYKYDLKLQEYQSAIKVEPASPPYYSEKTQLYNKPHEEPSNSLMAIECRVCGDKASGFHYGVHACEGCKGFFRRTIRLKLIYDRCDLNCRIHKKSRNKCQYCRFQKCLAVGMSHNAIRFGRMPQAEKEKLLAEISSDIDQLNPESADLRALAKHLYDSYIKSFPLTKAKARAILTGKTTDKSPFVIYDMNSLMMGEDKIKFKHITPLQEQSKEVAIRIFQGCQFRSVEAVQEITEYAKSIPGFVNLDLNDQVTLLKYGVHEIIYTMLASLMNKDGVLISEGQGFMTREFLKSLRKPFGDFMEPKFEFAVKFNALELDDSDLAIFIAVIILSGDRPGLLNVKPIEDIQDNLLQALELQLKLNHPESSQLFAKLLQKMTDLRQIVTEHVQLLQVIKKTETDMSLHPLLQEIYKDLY
Chain of Estrogen receptor beta (Homo sapiens) (Q92731 whole entry, looked up, the tested form may be a part): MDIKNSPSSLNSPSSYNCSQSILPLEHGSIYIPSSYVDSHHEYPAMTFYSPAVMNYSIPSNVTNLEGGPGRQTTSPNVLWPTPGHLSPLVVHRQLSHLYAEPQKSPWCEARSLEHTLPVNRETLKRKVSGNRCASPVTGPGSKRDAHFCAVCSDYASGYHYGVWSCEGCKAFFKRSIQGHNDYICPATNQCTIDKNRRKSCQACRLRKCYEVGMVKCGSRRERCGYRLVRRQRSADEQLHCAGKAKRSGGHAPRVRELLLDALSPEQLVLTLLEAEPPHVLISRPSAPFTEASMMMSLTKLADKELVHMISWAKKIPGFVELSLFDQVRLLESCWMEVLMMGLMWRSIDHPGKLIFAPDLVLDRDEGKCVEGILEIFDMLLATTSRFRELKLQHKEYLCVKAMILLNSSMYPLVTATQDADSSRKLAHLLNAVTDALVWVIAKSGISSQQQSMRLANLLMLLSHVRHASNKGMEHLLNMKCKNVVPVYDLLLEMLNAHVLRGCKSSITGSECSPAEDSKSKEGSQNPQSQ
Chain of Retinoic acid receptor RXR-alpha (Homo sapiens) (P19793 whole entry, looked up, the tested form may be a part): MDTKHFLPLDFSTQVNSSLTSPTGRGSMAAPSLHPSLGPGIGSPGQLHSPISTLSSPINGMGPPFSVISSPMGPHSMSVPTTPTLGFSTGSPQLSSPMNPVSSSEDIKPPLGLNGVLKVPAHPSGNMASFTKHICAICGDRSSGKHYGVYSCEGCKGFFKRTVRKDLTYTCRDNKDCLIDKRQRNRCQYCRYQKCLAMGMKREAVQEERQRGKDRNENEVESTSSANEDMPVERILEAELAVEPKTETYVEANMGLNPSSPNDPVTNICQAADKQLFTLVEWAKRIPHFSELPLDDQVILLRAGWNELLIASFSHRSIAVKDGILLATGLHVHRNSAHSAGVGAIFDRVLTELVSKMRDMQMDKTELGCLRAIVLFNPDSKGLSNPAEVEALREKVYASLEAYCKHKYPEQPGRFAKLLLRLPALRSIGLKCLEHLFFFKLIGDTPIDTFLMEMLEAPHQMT
Chain of Estrogen receptor (Homo sapiens) (P03372 whole entry, looked up): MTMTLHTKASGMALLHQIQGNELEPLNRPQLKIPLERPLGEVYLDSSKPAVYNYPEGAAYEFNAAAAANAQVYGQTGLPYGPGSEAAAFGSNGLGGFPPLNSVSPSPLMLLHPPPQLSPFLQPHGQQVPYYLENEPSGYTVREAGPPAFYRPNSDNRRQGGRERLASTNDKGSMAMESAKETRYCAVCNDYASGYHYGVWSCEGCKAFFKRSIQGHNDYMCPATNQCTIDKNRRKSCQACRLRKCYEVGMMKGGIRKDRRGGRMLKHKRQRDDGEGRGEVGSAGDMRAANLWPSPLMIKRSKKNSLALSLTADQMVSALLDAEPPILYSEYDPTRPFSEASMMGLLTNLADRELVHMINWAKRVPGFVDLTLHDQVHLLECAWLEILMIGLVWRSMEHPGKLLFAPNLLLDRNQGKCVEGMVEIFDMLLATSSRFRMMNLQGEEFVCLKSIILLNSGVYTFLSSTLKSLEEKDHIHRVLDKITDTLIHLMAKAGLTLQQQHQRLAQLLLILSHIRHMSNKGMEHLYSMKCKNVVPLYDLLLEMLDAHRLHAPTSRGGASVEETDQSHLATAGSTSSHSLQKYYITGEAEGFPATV
Chain of mouse Estrogen Receptor alpha (Era), Esr1 (gene 13982) (P19785 whole entry, looked up): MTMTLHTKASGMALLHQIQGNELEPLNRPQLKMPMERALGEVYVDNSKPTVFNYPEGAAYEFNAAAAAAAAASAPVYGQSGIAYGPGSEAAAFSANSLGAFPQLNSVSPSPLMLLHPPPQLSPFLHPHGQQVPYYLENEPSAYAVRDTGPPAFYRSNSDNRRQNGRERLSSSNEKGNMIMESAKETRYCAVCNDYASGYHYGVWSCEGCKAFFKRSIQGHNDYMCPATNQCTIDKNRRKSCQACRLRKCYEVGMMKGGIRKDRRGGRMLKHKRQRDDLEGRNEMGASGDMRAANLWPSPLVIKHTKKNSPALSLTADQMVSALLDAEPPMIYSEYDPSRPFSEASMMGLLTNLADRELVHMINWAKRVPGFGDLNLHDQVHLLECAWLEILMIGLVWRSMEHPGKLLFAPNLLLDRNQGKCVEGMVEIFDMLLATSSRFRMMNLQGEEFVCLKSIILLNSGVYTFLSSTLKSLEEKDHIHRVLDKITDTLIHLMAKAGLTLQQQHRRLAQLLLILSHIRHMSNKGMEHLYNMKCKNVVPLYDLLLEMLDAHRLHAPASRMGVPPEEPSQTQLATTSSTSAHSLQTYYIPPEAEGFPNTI
Chain of Agonist Androgen Response Element (ARE), AR (gene 367) (P10275 whole entry, looked up): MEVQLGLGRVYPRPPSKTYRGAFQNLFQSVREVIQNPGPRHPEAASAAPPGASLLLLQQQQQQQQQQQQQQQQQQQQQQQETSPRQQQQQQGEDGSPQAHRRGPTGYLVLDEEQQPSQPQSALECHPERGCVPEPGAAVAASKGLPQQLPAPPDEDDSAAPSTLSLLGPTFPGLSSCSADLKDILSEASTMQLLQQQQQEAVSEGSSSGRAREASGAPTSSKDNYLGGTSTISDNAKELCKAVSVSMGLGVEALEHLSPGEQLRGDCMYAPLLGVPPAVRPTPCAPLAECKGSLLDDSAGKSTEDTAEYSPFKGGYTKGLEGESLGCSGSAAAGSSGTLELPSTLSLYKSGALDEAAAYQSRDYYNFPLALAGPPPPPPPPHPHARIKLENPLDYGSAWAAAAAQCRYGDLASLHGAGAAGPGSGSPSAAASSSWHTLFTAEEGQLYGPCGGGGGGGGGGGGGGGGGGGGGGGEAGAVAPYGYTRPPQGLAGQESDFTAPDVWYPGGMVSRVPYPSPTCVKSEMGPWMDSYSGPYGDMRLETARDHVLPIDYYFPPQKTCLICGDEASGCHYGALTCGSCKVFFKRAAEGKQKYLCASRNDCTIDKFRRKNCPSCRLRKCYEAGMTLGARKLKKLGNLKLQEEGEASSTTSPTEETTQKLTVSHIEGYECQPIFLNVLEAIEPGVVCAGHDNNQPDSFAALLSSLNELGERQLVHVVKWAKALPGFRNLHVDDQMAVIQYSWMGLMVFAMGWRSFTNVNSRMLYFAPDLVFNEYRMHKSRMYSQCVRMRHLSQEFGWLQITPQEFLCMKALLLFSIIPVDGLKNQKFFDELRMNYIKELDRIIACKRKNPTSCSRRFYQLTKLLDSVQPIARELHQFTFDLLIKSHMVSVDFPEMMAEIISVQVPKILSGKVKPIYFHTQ

`CCCOc1ccc(S(=O)(=O)N2CCN(CC)CC2)cc1-c1nc2c(CC)n(Cc3ccccn3)nc2c(=O)[nH]1`: the compound was classed as inactive in assay [1], in assay [2], in assay [3], in assay [4], in assay [5] and in assay [6]. The compound was called inactive in assay [7], in assay [8], in [9], in [10], in assay [11] and in [12]. The compound was called inactive in assay [13], in assay [14] and in assay [15].

On to `NC(=O)N1c2ccccc2C=Cc2ccccc21`, for which the result in assay [16], in assay [1], in assay [2], in assay [3], in assay [17] and in assay [7] was inactive.

Broadly, the AC50 is the concentration at which the activity in the assay is half-maximal. Turning to `COc1cc2c(c(OC)c1OC)-c1ccc(OC)c(=O)cc1[C@@H](NC(C)=O)CC2`, the compound was classed as inactive in assay [18], in [1], in assay [2], in assay [3], in assay [6] and in assay [17]. In addition, the call in assay [7], in assay [8], in assay [9], in assay [10], in assay [19] and in assay [11] was inactive. Further, the outcome in [12], in [13], in assay [14] and in assay [15] was inactive. Also, the AC50 in [4] is 86.9 nM (active); in assay [5] it was 30 nM (active); in assay [6], 8.86 µM (active); in assay [17] it was 10.6 µM (active).

As to `O=C(O)[C@H](O)[C@@H](O)C(=O)O`, the compound was called inactive in [1], in assay [2], in assay [3], in assay [4], in [5] and in assay [6]. Moreover, the call in assay [17] and in assay [7] was inactive.

On to `CCCCCCCC1CCC(=O)O1` (stereo not given), for which the outcome in assay [1], in [2], in [3], in assay [6], in assay [7] and in assay [9] was inactive. In addition, the compound was called inactive in [10], in assay [14] and in assay [15].

Regarding `Cn1cc[nH]c1=S`, the call in assay [1], in assay [2], in assay [3], in assay [6], in assay [17] and in [7] was inactive. Moreover, in [20], the call was inactive.

For `O=c1[nH]cnc2c1ncn2[C@H]1CC[C@@H](CO)O1`, the result in [2], in assay [3], in assay [6], in [17] and in assay [7] was inactive.

On to `CCCCCCOC(=O)CC(CC(=O)OCCCCCC)(OC(=O)CCC)C(=O)OCCCCCC`, for which the compound was called inactive in assay [1], in assay [2], in [3], in assay [6] and in assay [7].
